Measurements published in PubChem BioAssay AID652057 (Broad Institute, 2013).
About 1,000 (71%) of roughly 1,400 compounds were called active. How the calls were made is not given here. So high a share suggests a set chosen from earlier hits. A selection follows. Results with a measured potency or affinity are listed apart.

Assay: inhibitors of HIV Env-driven cell fusion, dose response, cherry-pick (AID 652057)
Details: HeLa-JRFL Env/CEM21 cell fusion, luciferase; series mostly up to 35 µM; activity change, negative = inhibition: at the top concentration

Activity change, negative = inhibition, inactive:
COc1cc(CSc2nnnn2-c2ccc(C)cc2)cc(OC)c1OC -1.13%, c1ccc2c(c1)ncn2CCCCOc1ccc2c(c1)CCC2 1.92% [at 16 µM], Cc1ccc(Cn2ncc3c(N4CCN(Cc5ccc(Cl)cc5)CC4)ncnc32)cc1 -11.6%, COc1ccc(C)cc1NC(=O)CCNS(=O)(=O)c1ccc2c(c1)CC(C)N2C(C)=O (centres undefined) -12.8%, CCOC(=O)C1CCN(C(=O)c2ccc3c(c2)C(=O)N(c2ccccc2C)C3=O)CC1 35.1%, COc1ccc(OCC(=O)Nc2ccccc2N2CCCCC2)cc1 39.9%, OCC[C@@H]1C[C@@H](O)[C@H](O)[C@]2(OCc3ccccc32)O1 -4.52%, Cc1ccc(Cn2ncc3c(N4CCN(c5ccc(C)cc5)CC4)ncnc32)cc1 35%, c1ccc2c(c1)CCN(c1ncnc3c1[nH]c1ccccc13)C2 2.06%, CC(=O)c1ccc(S(=O)(=O)N2CCN(c3nc4c(C)c(C)ccc4cc3C#N)CC2)cc1 -11.1%, O=C(C[C@H]1C[C@@H]2c3cc(NC(=O)C4CCC4)ccc3O[C@@H]2[C@@H](CO)O1)NCC(F)(F)F 9.8%, CCOC(=O)C1CCCN(Cc2nc(N)nc(Nc3ccc(OC)cc3)n2)C1 (centres undefined) -0.574%, CC(=O)C1=C(C)NC(=S)NC1c1ccccc1 (centres undefined) 13.6%, COC(=O)[C@@]1(Cc2ccc(F)cc2)[C@H]2c3cc(C(=O)N(C)C)n(CCO)c3C[C@H]2CN1C(=O)c1ccccc1 13.3%, N#CCSc1nnc(-c2sc3ccccc3c2Cl)o1 -11.7%, CO[C@H]1CN(C)C(=O)c2cc(NS(=O)(=O)c3ccc(Cl)cc3)ccc2OC[C@@H](C)N(C)C[C@@H]1C 19.1%, CO[C@H]1CN(C)C(=O)c2cc(NC(C)=O)ccc2OC[C@@H](C)N(Cc2nccs2)C[C@H]1C 20.8%, CCNC(=O)C[C@@H]1CC[C@@H]2[C@H](COC[C@@H](O)CN2C(=O)c2ccccn2)O1 -7.64%, CS(=O)(=O)Nc1ccc2c(c1)[C@H]1C[C@H](CC(=O)NCc3ccc(-c4ccccc4)cc3)O[C@H](CO)[C@H]1O2 -12.4%, CCCNC(=O)C[C@@H]1C[C@@H]2c3cc(NC(=O)Cc4ccncc4)ccc3O[C@@H]2[C@H](CO)O1 5.24%, CN(C)C(=O)C[C@H]1C[C@@H]2c3cc(NS(=O)(=O)c4ccc(F)cc4)ccc3O[C@@H]2[C@@H](CO)O1 14.9%, CS(=O)(=O)Nc1ccc2c(c1)[C@H]1C[C@@H](CC(=O)NCCN3CCCCC3)O[C@@H](CO)[C@H]1O2 18.3%, CCCNC(=O)C[C@H]1C[C@H]2c3cc(NC(=O)Cc4ccncc4)ccc3O[C@H]2[C@H](CO)O1 0.858%, COCCNC(=O)C[C@@H]1C[C@H]2c3cc(N(C)C)ccc3O[C@H]2[C@@H](CO)O1 14.4% [at 16 µM], CN(C)C(=O)C[C@@H]1C[C@H]2c3cc(NS(=O)(=O)c4ccc(F)cc4)ccc3O[C@H]2[C@H](CO)O1 37.5%, O=C(C[C@@H]1C[C@@H]2c3cc(NC(=O)C4CCC4)ccc3O[C@@H]2[C@@H](CO)O1)NCc1ccc2c(c1)OCO2 -14.9%, O=C(C[C@@H]1C[C@@H]2c3cc(NC(=O)c4ccc5c(c4)OCO5)ccc3O[C@@H]2[C@@H](CO)O1)NCc1ccc(Oc2ccccc2)cc1 -9.82% [at 30 µM], COC(=O)C[C@@H]1C[C@H]2c3cc(NS(=O)(=O)c4cccc(OC)c4)ccc3O[C@H]2[C@@H](CO)O1 53.6%, CS(=O)(=O)Nc1ccc2c(c1)[C@@H]1C[C@@H](CC(=O)N3CCc4ccccc4C3)O[C@H](CO)[C@@H]1O2 16.9%, O=C(C[C@H]1C[C@@H]2c3cc(NC(=O)C4CCOCC4)ccc3O[C@@H]2[C@H](CO)O1)NCc1ccccc1 -0.474%, CS(=O)(=O)Nc1ccc2c(c1)[C@H]1C[C@H](CC(=O)N3CCc4ccccc4C3)O[C@H](CO)[C@H]1O2 4.05%, O=C(C[C@@H]1C[C@H]2c3cc(NC(=O)C4CCOCC4)ccc3O[C@H]2[C@@H](CO)O1)NCc1ccccc1 6.66%, CN(C)C(=O)C[C@@H]1C[C@@H]2c3cc(NS(=O)(=O)c4ccc(F)cc4)ccc3O[C@@H]2[C@@H](CO)O1 28%, O=C(C[C@@H]1C[C@H]2c3cc(NC(=O)Nc4ccc(F)cc4)ccc3O[C@H]2[C@H](CO)O1)NCC1CC1 38.6%, O=C(C[C@@H]1C[C@@H]2c3cc(NS(=O)(=O)c4ccc(F)cc4)ccc3O[C@@H]2[C@H](CO)O1)NCc1ccccc1F -1.08%, O=C(C[C@@H]1C[C@@H]2c3cc(NC(=O)Nc4ccccc4)ccc3O[C@@H]2[C@@H](CO)O1)NCc1ccccc1 12.8% [at 30 µM], O=C(C[C@H]1C[C@@H]2c3cc(NC(=O)Nc4ccc(F)cc4)ccc3O[C@@H]2[C@@H](CO)O1)NCC1CC1 -7.22%, O=C(C[C@H]1C[C@H]2c3cc(NS(=O)(=O)c4ccc(F)cc4)ccc3O[C@H]2[C@@H](CO)O1)NCc1ccccc1F 27.6%, Cc1cc(C(=O)N2CCC(C(=O)O)CC2)c(C(F)(F)F)o1 -13.1%, CCN(CC)S(=O)(=O)c1cccc(NC(=O)c2ccc(-n3nc(C)cc3C)cc2)c1 -21.6%, Cc1cc(Nc2cccc(C(F)(F)F)c2)cc(=O)n1-c1cccc(C(F)(F)F)c1 -4.17%, CCc1nnc(NC(=O)[C@@H](NC(=O)c2cccc(S(=O)(=O)N(CC)CC)c2)C(C)C)s1 -4.25%, O=C(Nc1cccc(C(F)(F)F)c1)c1ccc(Cn2cc(Br)cn2)o1 -20.7%, O=C(C[C@H]1C[C@H]2c3cc(NC(=O)C4CCC4)ccc3O[C@H]2[C@@H](CO)O1)NCc1ccc2c(c1)OCO2 7.29% [at 30 µM], O=C(NCc1cccc(F)c1)[C@@H]1[C@@H](CO)[C@@H]2Cn3c(ccc(-c4cccnc4)c3=O)[C@H]1N2CC1CC1 5.3%, CN(C)CCCNC(=O)[C@H]1[C@H](CO)[C@H]2Cn3c(ccc(C4=CCCC4)c3=O)[C@H]2N1CCC(F)(F)F 23.1%, Cc1cc(C)c(CN2CCN(C(=O)Cn3ccc(NC(=O)OCc4ccccc4)nc3=O)CC2)c(C)c1 -21.1%, CCCNC(=O)C[C@@H]1C[C@@H]2c3cc(NC(=O)CN(C)C)ccc3O[C@@H]2[C@H](CO)O1 1.88%, C[C@H](CO)N1C[C@H](C)[C@H](CN(C)C(=O)Nc2ccccc2)Oc2c(NS(=O)(=O)c3ccc(F)cc3)cccc2C1=O 77.5% [at 8 µM]
